From PubChem
The list is not random: actives were taken first. Their share in the collection is about 4%.
aDG glyco act: alpha-DG glycosylation activation; Pro5-aDG cells, alpha-DG glycosylation AlphaScreen (IIH6); 0% Pro5, 100% B10-LARGE cell signal; activation, % at 10 µM; 360,000 compounds, 0.22% hits;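 active = activation of at least 8% versus controls, or a plate z-score of at least 8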;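 note: Pro5 are CHO cells carrying HIG-tagged alpha-DG that lacks glycosylation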
FAS-TE inh: FAS thioesterase (human) inhibition | inhibition, % at 15 µM | P49327 | 360,000 compounds, 0.67% hits | recombinant FAS-TE, OMFH fluorogenic substrate, fluorescence endpoint;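 active = compounds whose normalised, plate-corrected inhibition of enzyme fluorescence in the single-dose primary screen is 50% or more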;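 note: 0% = DMSO with enzyme and 100% = substrate without enzyme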
ADAM10 inh: ADAM10 inhibition, QFRET primary screen. O14672. 370,000 compounds, 0.62% hits. recombinant ADAM10, EDANS/DABCYL FRET peptide cleavage, 3 h. inhibition, % at 7 µM;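 active = inhibition above a per-campaign cutoff equal to the mean of compounds falling between control-based bounds plus 3 SD, cut at about 20% in these data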;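 note: 0% = DMSO wells while the 100% control is not disclosed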
GRIN3A LBD mod: modulators (binders) of human NR3A ligand-binding domain | AID 1259313 | Tm shift relative to glycine control, % at 25 µM | 340,000 compounds, 2.5% hits | NR3A LBD differential scanning fluorimetry, Tm shift; 0% = protein alone, 100% = glycine-bound protein;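 active = melting temperature shift of at least 10% of the positive control shift, at one fixed dose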
ADAM17 inh: ADAM17 inhibition, QFRET primary screen | 370,000 compounds, 0.83% hits | recombinant ADAM17, EDANS/DABCYL FRET peptide cleavage | inhibition, % at 6.95 µM;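 active = inhibition above the mean of compounds lying between control limits plus 3 SD, set per campaign, cut at about 8.5% in these data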;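 note: 0% = DMSO-only wells as the low control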
Target sequence (P78536 215-824 limits assumed): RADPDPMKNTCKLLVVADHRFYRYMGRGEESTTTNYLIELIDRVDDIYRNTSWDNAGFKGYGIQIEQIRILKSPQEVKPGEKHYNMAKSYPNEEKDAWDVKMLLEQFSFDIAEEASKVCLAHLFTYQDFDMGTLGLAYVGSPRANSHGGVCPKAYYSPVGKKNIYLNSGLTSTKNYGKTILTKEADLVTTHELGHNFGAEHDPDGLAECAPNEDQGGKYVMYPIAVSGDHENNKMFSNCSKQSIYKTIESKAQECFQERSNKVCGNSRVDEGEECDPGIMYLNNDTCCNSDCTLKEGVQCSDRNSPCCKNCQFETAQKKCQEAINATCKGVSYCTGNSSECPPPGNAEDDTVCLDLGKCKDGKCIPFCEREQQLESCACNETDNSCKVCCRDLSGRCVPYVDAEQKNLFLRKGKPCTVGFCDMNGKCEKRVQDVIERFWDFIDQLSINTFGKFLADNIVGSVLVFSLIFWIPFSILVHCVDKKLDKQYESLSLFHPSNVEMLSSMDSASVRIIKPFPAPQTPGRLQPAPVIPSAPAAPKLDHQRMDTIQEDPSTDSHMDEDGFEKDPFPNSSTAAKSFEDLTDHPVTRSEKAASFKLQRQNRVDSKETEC
ADAM10 confirm: confirmation of inhibitors of human ADAM10 | ADAM10 QFRET peptide cleavage, EDANS fluorescence | shares compounds with ADAM10 inh | inhibition, % at 6.95 µM | 2,100 compounds, 1% hits;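 active = inhibition above about 20% chosen separately for each screening run, limit read from the data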;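 note: 0% = DMSO wells and 100% = marimastat wells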
ADAM17 counter: ADAM17 inhibition, counter-screen for ADAM10 exosite hits; ADAM17 QFRET peptide cleavage, EDANS fluorescence; shares compounds with ADAM10 inh; AID 743214; 2,100 compounds, 0.5% hits; inhibition, % at 6.95 µM;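 active = mean triplicate inhibition above the solvent-only control wells' mean plus 3 SD, cut at about 12% in these data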;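 note: 0% = DMSO wells and 100% = marimastat wells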
ADAM10 counter: inhibits human ADAM10 in ADAM17 exosite counter-screen. AID 743256. shares compounds with ADAM17 inh. recombinant ADAM10, EDANS/DABCYL FRET peptide cleavage, 3 h. inhibition, % at 6.95 µM. 2,900 compounds, 47% hits;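 active = mean inhibition over the triplicate runs exceeds the activity threshold set in the earlier primary screen, cut at about 20% in these data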;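 note: 0% = DMSO wells and 100% = marimastat wells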
ADAM17 confirm: human ADAM17 inhibition, confirmation | recombinant ADAM17, EDANS/DABCYL QFRET peptide cleavage | AID 743257 | shares compounds with ADAM17 inh | inhibition, % at 6.95 µM | 2,900 compounds, 65% hits;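 active = mean inhibition across replicates above the hit cutoff set in the primary screen, cut at about 8.5% in these data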;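 note: 0% = DMSO wells and 100% = marimastat wells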
* = called active by the depositor; ! = not confirmed by another sample.

What do the screens show for `CCOc1ccc(Br)cc1S(=O)(=O)Nc1ccc(Cl)c(S(=O)(=O)N(CC)c2ccccc2)c1`?
aDG glyco act: 0; FAS-TE inh: 43; ADAM10 inh: 27*; GRIN3A LBD mod: 13*; ADAM17 inh: 9.4*; ADAM10 confirm: 8; ADAM17 counter: 3; ADAM10 counter: 35*; ADAM17 confirm: 19*

What do the screens show for `CCc1c(C#N)c(SCCC(=O)Nc2ccc(F)cc2)nc2c1C(=O)CC(C)(C)C2`?
aDG glyco act: 0; FAS-TE inh: 30; ADAM10 inh: 31*; GRIN3A LBD mod: 2; ADAM17 inh: 10.0*; ADAM10 confirm: 6; ADAM17 counter: 2; ADAM10 counter: 33*; ADAM17 confirm: 13*

Results for O=C(N/N=C/c1cc(Br)c(O)c(Br)c1O)c1ccc2c(c1)OCCO2 ?
aDG glyco act: 0; FAS-TE inh: 8; ADAM10 inh: -64; GRIN3A LBD mod: 3; ADAM17 inh: -25

Results for O=C(COc1ccc(Cl)cc1Cl)N1CCCN(C(=O)COc2ccc(Cl)cc2Cl)CC1 ?
aDG glyco act: 0; FAS-TE inh: 36; ADAM10 inh: 25*; GRIN3A LBD mod: 5; ADAM17 inh: 9.8*; ADAM10 confirm: 4; ADAM17 counter: 1; ADAM10 counter: 20; ADAM17 confirm: 9.2*

How did Cc1ccc(S(=O)(=O)N(C)c2ccc(OCC(=O)Nc3nc4ccccc4s3)cc2)cc1 do in these assays?
aDG glyco act: 0; FAS-TE inh: 20; ADAM10 inh: 29*; GRIN3A LBD mod: -6; ADAM17 inh: 18*; ADAM10 confirm: 10; ADAM17 counter: 3; ADAM10 counter: 23*; ADAM17 confirm: 16*

Results for CCOC(=O)[C@@]12CCC3=C1N(CCC3)C(=O)[C@H](CC(=O)N1CCN(C(=O)C3CC3)CC1)C2 ?
ADAM10 inh: -9; ADAM17 inh: -10

What do the screens show for `COc1ccc(NC(=O)C(OC)c2ccccc2)cc1Cl` (stereo not given)?
aDG glyco act: 0; FAS-TE inh: -5; ADAM10 inh: -3; GRIN3A LBD mod: 0; ADAM17 inh: -3

What do the screens show for `Nc1cc(OC(=O)c2c(F)cccc2Cl)nn1S(=O)(=O)c1ccccc1`?
aDG glyco act: 0; FAS-TE inh: 11; ADAM10 inh: 28*; GRIN3A LBD mod: -10; ADAM17 inh: 12*; ADAM10 confirm: 7; ADAM17 counter: 2; ADAM10 counter: 18; ADAM17 confirm: 11*

How did Cc1cc(C(=O)Nc2cc(C(C)(C)C)on2)c(C)o1 do in these assays?
aDG glyco act: 0; FAS-TE inh: 1; ADAM10 inh: 2; GRIN3A LBD mod: -1; ADAM17 inh: -1

Results for CCOC(=O)C1CCN(C(=O)Cc2cccs2)CC1 ?
aDG glyco act: 0; FAS-TE inh: -2; ADAM10 inh: 5; GRIN3A LBD mod: 1; ADAM17 inh: -1

What do the screens show for `O=C(N[C@@H]1CC[C@@H](CCNS(=O)(=O)c2ccc(Cl)cc2)O[C@@H]1CO)c1cccnc1`?
aDG glyco act: 0; ADAM10 inh: -7; ADAM17 inh: -7

How did O=C(OCc1cnc(Cl)s1)c1ccccc1Cl do in these assays?
aDG glyco act: 0; FAS-TE inh: 2; ADAM10 inh: 2; GRIN3A LBD mod: 5; ADAM17 inh: -1
